Consider eight compounds from PubChem BioAssay.

A short description of test [1]: A549 cell viability effects, profiling panel, calcein-AM fluorescence, 48 h, basal (AID 1162). Further: test concentration not given here. To be noted: higher = more signal.
Test [2] can be described thus: adipocyte viability effects, profiling panel, cell-based, 3T3-L1 adipocytes, calcein-AM fluorescence, 48 h, basal (AID 1163). Further: test concentration not given here. To be noted: 3T3-L1 adipocytes viability, higher = more signal.
Test [3] is described as follows: HepG2 cell viability effects, profiling panel, calcein-AM fluorescence, 48 h, basal (AID 1164). Further: test concentration not given here. To be noted: higher = more signal.
The nature of test [4]: MM1S cell viability effects, profiling panel, calcein-AM fluorescence, 48 h, basal (AID 1165).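 Further: viability of MM1S multiple myeloma cells under basal unstimulated conditions; test concentration not given here.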 To be noted: higher = more signal.
Test [5] can be described thus: basal RPMI8226 viability, no added stimulus, profiling panel, cell-based, calcein-AM fluorescence, 48 h, PK04 Diversity Set (AID 1166).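 Further: cells grown under basal conditions without added stimulus; test concentration not given here.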 To be noted: RPMI8226 myeloma viability, higher = more signal.
A short description of test [6]: basal HepG2 mitochondrial membrane potential changes, profiling panel, cell-based, JC-1 fluorescence, 24 h, 100 nL compound (AID 1167). Further: test concentration not given here. To be noted: higher = more signal.
Test [7] can be described thus: basal 3T3-L1 adipocyte mitochondrial potential changes, profiling panel, cell-based, JC-1 fluorescence, 3T3-L1 adipocytes, 24 h, 100 nL compound (AID 1168). Further: test concentration not given here. To be noted: JC-1 mitochondrial fluorescence, higher = more signal, called active from +8 up or from −8 down.
Test [8] in a line: basal RPMI8226 mitochondrial membrane potential changes, profiling panel, cell-based, JC-1 fluorescence, 24 h, 100 nL compound (AID 1169). Further: test concentration not given here. To be noted: RPMI8226 myeloma, JC-1 mitochondrial potential fluorescence, higher = more signal.
Test [9] in a line: basal MM1S mitochondrial membrane potential changes, profiling panel, cell-based, JC-1 fluorescence, 24 h, 100 nL compound (AID 1170). Further: test concentration not given here. To be noted: higher = more signal.
Test [10] in a line: A549 lung cancer cell viability effects, profiling panel, resazurin fluorescence, 24 h, PK04 Diversity Set (AID 1171). Further: test concentration not given here. To be noted: higher = more signal, called active from +8 up or from −8 down.
Test [11] is described as follows: HepG2 liver cancer cell viability effects, profiling panel, resazurin fluorescence, 24 h, PK04 Diversity Set (AID 1172). Further: test concentration not given here. To be noted: higher = more signal. In general terms: Alamar Blue is a resazurin reagent that responds to reducing activity.
Test [12] is described as follows: basal S. cerevisiae growth modulation, no modifier, primary screen, OD600, strain BY4716, 24 h, basal condition (AID 1173). To be noted: OD600, 24 h, higher = more signal, called active from +8 up or from −8 down.
A short description of test [13]: MM1S myeloma cell viability, profiling panel, resazurin fluorescence, basal, 24 h, PK04 Diversity Set (AID 1174).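 Further: MM1S multiple myeloma cell line; test concentration not given here.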 To be noted: higher = more signal, called active from +8 up or from −8 down.
The target of test [14] is Dihydroorotate dehydrogenase (quinone), mitochondrial (Plasmodium falciparum (isolate 3D7)) (UniProt Q08210). Put plainly: PfDHODH enzyme inhibitors, primary screen, biochemical, C-terminal His tag, absorbance 600 nm (AID 1175).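 Further: recombinant parasite enzyme with a five histidine tag at its C terminus; test concentration not given here.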 To be noted: DCIP absorbance 600 nm, higher = more signal, called active from +8 up or from −8 down.
The nature of test [15]: P. aeruginosa biofilm formation inhibitors, primary screen, strain PAO1, LB-PBS medium, absorbance 600 nm (AID 1176). Further: test concentration not given here. To be noted: P. aeruginosa PAO1 growth/biofilm, A600, 12 h; higher = more signal.
A short description of test [16]: S. cerevisiae RM11-1a growth modifiers, primary screen, strain RM11-1a, OD600, basal, 24 h (AID 1177).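 Further: cultures grown under basal conditions with no added stressor; test concentration not given here.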 To be noted: OD600, 24 h, higher = more signal, called active from +8 up or from −8 down.
A short description of test [17]: E. coli acrAB mutant growth effects, primary screen, E. coli filamentation inducers, strain DRC39, OD650, 24 h (AID 1178).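 Further: growth measured as culture turbidity by optical density at 650 nm; test concentration not given here.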 To be noted: higher = more signal, called active from +8 up or from −8 down.
Test [18] can be described thus: E. coli acrAB mutant growth effects, primary screen, E. coli filamentation inducers, strain DRC39, OD650, 48 h (AID 1179).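 Further: screen aims at cell division blockers that make cells filament.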 To be noted: E. coli DRC39 delta-acrAB growth, higher = more signal, called active from +8 up or from −8 down.
The nature of test [19]: RPMI8226 myeloma cell viability, profiling panel, resazurin fluorescence, basal, 24 h, PK04 Diversity Set (AID 1180).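 Further: RPMI8826 multiple myeloma cell line at 5000 cells per well; test concentration not given here.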 To be noted: higher = more signal.
The target in test [20] is E3 ubiquitin-protein ligase XIAP (Homo sapiens) (UniProt P98170). Put plainly: XIAP binders, primary screen, biophysical, small-molecule microarray, fluorescence 635 nm (AID 1181).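 Further: score merges 667 nm emission and signal to noise over triplicate slides.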 To be noted: small-molecule microarray binding, higher = more signal.

SMILES strings stand for the structures. The source made the active and inactive calls. Unless noted, how the calls were made is not given here.

Sequence of E3 ubiquitin-protein ligase XIAP (Homo sapiens) (P98170 whole entry, looked up): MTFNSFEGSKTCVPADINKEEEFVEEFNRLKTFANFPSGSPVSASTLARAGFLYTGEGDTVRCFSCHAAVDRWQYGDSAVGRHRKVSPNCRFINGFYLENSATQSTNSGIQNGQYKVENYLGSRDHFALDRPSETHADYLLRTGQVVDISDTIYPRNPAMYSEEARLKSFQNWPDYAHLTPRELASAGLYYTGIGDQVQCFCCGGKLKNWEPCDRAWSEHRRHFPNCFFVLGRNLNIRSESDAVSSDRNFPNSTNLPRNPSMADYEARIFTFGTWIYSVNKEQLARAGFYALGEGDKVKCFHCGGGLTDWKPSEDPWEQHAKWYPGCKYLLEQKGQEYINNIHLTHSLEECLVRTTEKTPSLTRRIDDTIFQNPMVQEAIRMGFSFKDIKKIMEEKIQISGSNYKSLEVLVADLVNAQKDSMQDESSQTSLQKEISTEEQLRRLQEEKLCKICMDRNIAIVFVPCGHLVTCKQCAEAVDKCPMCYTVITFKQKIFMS
Sequence of Dihydroorotate dehydrogenase (quinone), mitochondrial (Plasmodium falciparum (isolate 3D7)) (Q08210 whole entry, looked up): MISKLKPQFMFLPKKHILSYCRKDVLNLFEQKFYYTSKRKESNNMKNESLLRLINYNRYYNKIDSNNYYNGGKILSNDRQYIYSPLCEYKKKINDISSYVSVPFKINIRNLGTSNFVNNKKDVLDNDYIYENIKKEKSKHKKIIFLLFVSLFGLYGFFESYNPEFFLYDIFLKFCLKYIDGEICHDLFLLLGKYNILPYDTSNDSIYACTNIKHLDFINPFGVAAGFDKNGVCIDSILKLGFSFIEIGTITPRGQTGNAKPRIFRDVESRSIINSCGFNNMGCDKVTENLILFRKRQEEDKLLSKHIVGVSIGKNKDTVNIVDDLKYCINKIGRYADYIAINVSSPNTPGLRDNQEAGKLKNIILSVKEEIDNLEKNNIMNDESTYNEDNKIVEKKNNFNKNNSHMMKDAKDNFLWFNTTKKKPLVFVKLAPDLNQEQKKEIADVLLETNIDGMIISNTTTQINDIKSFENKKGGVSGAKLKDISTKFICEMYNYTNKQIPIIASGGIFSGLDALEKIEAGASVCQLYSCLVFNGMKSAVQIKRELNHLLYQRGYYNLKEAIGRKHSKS

For the compound `COc1cccc(C)c1NC(=O)O[C@H]1[C@H](OC(=O)Nc2ccc3c(c2)OCO3)[C@@H](OC(=O)Nc2ccc3c(c2)OCO3)[C@@H](OC)O[C@@H]1CO`, the z-score is -0.551 in test [1]; -0.271 in [2]; -1.28 in [3]; -2.27 in [4]; -0.815 in test [5]; -0.445 in [6]. Besides, the z-score is 0.925 (inactive) in test [7]; -0.863 in [8]; -0.0492 in [9]; -0.315 (inactive) in test [10]; -0.808 in test [11]; 1.21 (inactive) in test [12]. Also, the z-score is -1.06 (inactive) in [13]; 3.29 (inactive) in test [15]; 2.4 (inactive) in test [16]; 1.5 (inactive) in test [17]; -0.1 (inactive) in test [18]; -0.939 in test [19]. In addition, the composite z-score in test [14] is -0.191 (inactive); in [20] it was 0.196.

On to `O=C1OCCC=C[C@H]2OC34C=CCN(Cn5nnc6ccccc65)C(=O)[C@H]3N(CCCO)C(=O)[C@@H]4C12` (stereo not given in full), for which the z-score is 0.213 in [1]; 1.03 in test [2]; -1.1 in [3]; 0.114 in [4]; -1.04 in test [5]; -0.746 in test [6]. The z-score in [7] is 0.147 (inactive); in test [8], 0.057; in test [9], 0.251; in test [10], -0.618 (inactive); in test [11], -0.614; in [12], -0.63 (inactive). Also, the z-score in [13] is 0.157 (inactive); in [15], -0.441 (inactive); in [16] it was 0.227 (inactive); in test [17] it was -1.13 (inactive); in test [18], -0.951 (inactive); in test [19], -0.997. Besides, the composite z-score in test [14] was -0.535 (inactive); in [20], -0.0351.

For `C=CCC(OC(C)=O)[C@@H]1[C@@H](N(Cc2cccc3ccccc23)C(=O)Cc2ccc(OC)cc2)c2cc(OCCCO)ccc2N1C(=O)c1ccc(-c2ccccc2)cc1` (stereo not given in full), the z-score in [1] was -0.433; in [2], 1.12; in [3], 0.256; in test [4] it was -0.47; in test [5], 0.0509; in [6], 2.36. For the same compound, the z-score in test [7] was 0.286 (inactive); in test [8] it was 0.0206; in [9], 0.621; in test [10], 0.48 (inactive); in test [11] it was -0.433; in test [12], 0.376 (inactive). Further, the z-score is 0.551 (inactive) in [13]; -0.121 (inactive) in [15]; -0.352 (inactive) in test [16]; 0.144 (inactive) in test [17]; -0.165 (inactive) in test [18]; 0.0598 in test [19]. For the same compound, the composite z-score in test [14] was -0.547 (inactive); in test [20], -0.224.

Take `C#Cc1cc2ccccc2oc1=O`: the z-score was -1.35 in test [1]; -1.04 in [2]; -0.651 in test [3]; -0.932 in [4]; -0.414 in [5]; -1.5 in [6]. Further, the z-score in [7] was 0.272 (inactive); in test [8], 0.923; in test [9] it was -0.99; in [10], -0.629 (inactive); in test [11], 0.236; in test [12], -5.07 (inactive). For the same compound, the z-score in test [13] is -1.05 (inactive); in test [15], -0.0322 (inactive); in [16], -0.874 (inactive); in [17], -1.46 (inactive); in test [18], -1.25 (inactive); in test [19], -1.14. Moreover, the composite z-score in [14] is -0.748 (inactive); in [20] it was -0.172.

`O=C1O[C@@H](c2ccccc2)[C@@H](c2ccccc2)N2[C@@H](c3ccc(O)cc3)[C@]3(C(=O)Nc4ccc(C#CCCO)cc43)[C@@H](C(=O)N3CCN(c4ncccn4)CC3)[C@H]12`: the z-score in test [1] was -0.716; in test [2] it was -0.0773; in [3] it was 0.0219; in test [4], 0.441; in [5], 0.1; in test [6] it was -1.95. Moreover, the z-score in [7] was -0.252 (inactive); in test [8] it was -0.681; in test [9], -0.425; in test [10], 0.378 (inactive); in test [11], 1.13; in [12], 1.94 (inactive). The z-score in [13] was 0.609 (inactive); in test [15], 1.77 (inactive); in test [16], 2.96 (inactive); in [17] it was 1.08 (inactive); in [18], 0.602 (inactive); in [19], 0.509. In addition, the composite z-score is 0.378 (inactive) in [14] and -0.197 in [20].

`CO[C@H]1O[C@H](CO)[C@@H](OC(=O)Nc2ccc3c(c2)OCO3)[C@H](OC(=O)Nc2ccc3c(c2)OCO3)[C@@H]1OC(=O)Nc1ccc2c(c1)OCO2`: the z-score is -0.077 in [1]; 0.0003 in test [2]; -0.797 in test [3]; -1.89 in [4]; -1.84 in test [5]; -1.14 in [6]. Also, the z-score in [7] was -0.13 (inactive); in [8], -0.538; in [9] it was -0.357; in test [10], -0.333 (inactive); in test [11], -0.907; in test [12], 1.44 (inactive). For the same compound, the z-score in [13] is -0.309 (inactive); in test [15], 1.05 (inactive); in test [16], 1.81 (inactive); in test [17] it was 1.01 (inactive); in test [18] it was -0.147 (inactive); in test [19], -0.472. Besides, the composite z-score in [14] is -0.732 (inactive); in test [20] it was 0.374.

As to `C=CC[C@@]1(C(=O)NCCCOC)N=C(c2ccc(OCCCO)cc2)O[C@@H]1c1ccccc1`, the z-score in [1] was 0.689; in [2], 0.457; in test [3] it was 0.83; in [4], 0.611; in [5], 0.751; in test [6], -0.166. In addition, the z-score was 1.21 (inactive) in test [7]; -0.323 in test [8]; 0.193 in test [9]; -0.706 (inactive) in test [10]; -0.843 in [11]; -1.85 (inactive) in test [12]. For the same compound, the z-score in test [13] was -0.203 (inactive); in test [15], -0.375 (inactive); in test [16], -1.27 (inactive); in test [17] it was -0.12 (inactive); in test [18], 1.13 (inactive); in test [19], -0.1. In addition, the composite z-score was -1.65 (inactive) in test [14] and 0.065 in test [20].

`COC(=O)c1c(CC[C@@H](CO)NC(=O)N2CCC[C@H]2Cn2cc(C3(O)CCCCC3)nn2)oc(C(C)=O)c1C(=O)OC`: the z-score was -0.615 in test [1]; 0.209 in test [2]; -0.513 in test [3]; 0.205 in test [4]; 0.577 in test [5]; 0.223 in test [6]. In addition, the z-score was -0.629 (inactive) in [7]; -0.667 in test [8]; -0.38 in test [9]; -0.168 (inactive) in [10]; -0.089 in [11]; -0.212 (inactive) in test [12]. Further, the z-score was -0.66 (inactive) in [13]; -0.546 (inactive) in [15]; -0.37 (inactive) in test [16]; 0.294 (inactive) in test [17]; -0.0642 (inactive) in test [18]; -0.302 in test [19]. Also, the composite z-score in [14] is -0.0366 (inactive); in test [20], -0.0448.
